Test results: PubChem BioAssay (NCATS)
Records with an inconclusive call do not appear. Calls of active or inactive are those of the source. Calls come from the whole dose curve; as a rule, active = well fitted curve in the direction sought with a large enough effect; inconclusive = small, poorly fitted or top-dose-only effect, or another doubt; inactive = no such curve, though single readings can be large; an effect the other way counts as inactive or inconclusive.

Experiments:
CRL-7250 = normal cell line; assay: Cytotoxic Profiling of Annotated Libraries Using Quantitative High-Throughput Screening (AID 1296008); conditions: Five cell lines viability, CellTiter-Glo ATP luminescence, 48-72 h; max response: stronger effect = lower value; note: nearly all actives have a fitted effect of over 60% in size
Procedure, shortened: (§1)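 Compounds were pin-transferred onto cells and incubated 48 or 72 hr at 37 degree Celsius, 95% humidity. CellTiter-Glo was added, plates sat 10 min at room temperature, then ATP-coupled luminescence was imaged as the viability read-out.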

HaCat = assay: as above; conditions: Five cell lines viability, CellTiter-Glo ATP luminescence, 48-72 h; max response: stronger effect = lower value
Procedure, shortened: as §1

KB-3-1 = assay: as above; conditions: Five cell lines viability, CellTiter-Glo ATP luminescence, 48-72 h; max response: stronger effect = lower value
Procedure, shortened: as §1

NIH3T3 = assay: as above; conditions: Five cell lines viability, CellTiter-Glo ATP luminescence, 48-72 h; max response: stronger effect = lower value
Procedure, shortened: as §1

C33A = assay: Primary qHTS to identify gynecologic anti-cancer compounds using libraries of approved drugs and bioactive compounds (AID 1345084); conditions: Gynecologic cancer cell panel viability, ATPlite luminescence, 48 h; series mostly up to 57.5 µM; note: nearly all actives have a fitted effect of over 55% in size
Procedure, shortened: (§2)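 Five-concentration response, 48 h; readout is ATP-driven luciferase luminescence.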

CAOV3 = assay: as above; conditions: Gynecologic cancer cell panel viability, ATPlite luminescence, 48 h; series mostly up to 57.5 µM
Procedure, shortened: as §2

CASKI = assay: as above; conditions: Gynecologic cancer cell panel viability, ATPlite luminescence, 48 h; series mostly up to 57.5 µM
Procedure, shortened: as §2

Es-2 = assay: as above; conditions: Gynecologic cancer cell panel viability, ATPlite luminescence, 48 h; series mostly up to 57.5 µM
Procedure, shortened: as §2

HeLa = assay: as above; conditions: Gynecologic cancer cell panel viability, ATPlite luminescence, 48 h; series mostly up to 57.5 µM
Procedure, shortened: as §2

Hek293T = assay: as above; conditions: Gynecologic cancer cell panel viability, ATPlite luminescence, 48 h, control line for the selectivity index; series mostly up to 57.5 µM
Procedure, shortened: as §2

JEG-3 = assay: as above; conditions: Gynecologic cancer cell panel viability, ATPlite luminescence, 48 h; series mostly up to 57.5 µM
Procedure, shortened: as §2

OV90 = assay: as above; conditions: Gynecologic cancer cell panel viability, ATPlite luminescence, 48 h; series mostly up to 57.5 µM
Procedure, shortened: as §2

PA-1 = assay: as above; conditions: Gynecologic cancer cell panel viability, ATPlite luminescence, 48 h; series mostly up to 57.5 µM
Procedure, shortened: as §2

SKOV3 = assay: as above; conditions: Gynecologic cancer cell panel viability, ATPlite luminescence, 48 h; series mostly up to 57.5 µM
Procedure, shortened: as §2
% is set by controls: 0 for no effect and ±100 for the full control effect.

CC(C)CCNc1ncccc1C(=O)N1CCN(Cc2ccccc2)CC1
inactive: max response (CRL-7250) -4.32% | max response (HaCat) 1.63% | max response (KB-3-1) 4.22% | max response (NIH3T3) 2.66% | Potency (C33A) | Potency (CAOV3) | Potency (CASKI) | Potency (Es-2) | Potency (HeLa) | Potency (Hek293T) | Potency (JEG-3) | Potency (OV90) | Potency (PA-1) | Potency (SKOV3)

COc1ccc(NC(=O)C2C[C@H](C)CC[C@H]2C(C)C)cc1 (stereo partly specified)
inactive: outcome (CRL-7250) | max response (HaCat) -2.17% | outcome (KB-3-1) | max response (NIH3T3) -6.73% | Potency (C33A) | Potency (CAOV3) | Potency (CASKI) | Potency (Es-2) | Potency (HeLa) | Potency (Hek293T) | Potency (JEG-3) | Potency (OV90) | Potency (PA-1) | Potency (SKOV3)

C/C(=C/CO)CCC1C(C)CCC2C(C)(C)CCCC12C (stereo unspecified)
inactive: max response (CRL-7250) -3.35% | max response (HaCat) -18.8% | max response (KB-3-1) 6.99% | max response (NIH3T3) 1.98% | Potency (C33A) | Potency (CAOV3) | Potency (CASKI) | Potency (Es-2) | Potency (HeLa) | Potency (Hek293T) | Potency (JEG-3) | Potency (OV90) | Potency (PA-1)

C[C@H](Nc1cc2c(-c3ccc4c(c3)OCO4)noc2cn1)c1ccccc1
inactive: max response (CRL-7250) 3% | max response (HaCat) -9.56% | outcome (KB-3-1) | max response (NIH3T3) -4.93% | Potency (C33A) | Potency (CAOV3) | Potency (CASKI) | Potency (Es-2) | Potency (HeLa) | Potency (Hek293T) | Potency (JEG-3) | Potency (OV90) | Potency (PA-1)

Cc1c(F)ccc(C(=O)Nc2cc([N+](=O)[O-])ccc2N2CCN(C)CC2)c1Cl
inactive: max response (CRL-7250) 1.68% | max response (HaCat) 0.293% | outcome (KB-3-1) | max response (NIH3T3) 1.43% | Potency (C33A) | Potency (CAOV3) | Potency (CASKI) | Potency (Es-2) | Potency (HeLa) | Potency (Hek293T) | Potency (JEG-3) | Potency (OV90) | Potency (PA-1) | Potency (SKOV3)

C=C1C(=O)OC[C@@H]1C/C=C(\C)CC1CC(C)C(=O)O1 (stereo partly specified)
inactive: max response (CRL-7250) -16.8% | max response (HaCat) 2.44% | outcome (KB-3-1) | max response (NIH3T3) -3.27% | Potency (C33A) | Potency (CAOV3) | Potency (CASKI) | Potency (Es-2) | Potency (HeLa) | Potency (Hek293T) | Potency (JEG-3) | Potency (OV90)

C[C@@H](NC(=O)[C@H](O)c1cc(F)cc(F)c1)C(=O)N[C@@H]1C(=O)N(C)c2ccccc2-c2ccccc21
inactive: max response (CRL-7250) 0.116% | max response (HaCat) -11.4% | max response (KB-3-1) 5.92% | max response (NIH3T3) -0.195% | Potency (C33A) | Potency (CAOV3) | Potency (CASKI) | Potency (Es-2) | Potency (HeLa) | Potency (Hek293T) | Potency (JEG-3) | Potency (OV90) | Potency (PA-1)

CCC/C=C\C=C/CCc1cc(O)c([C@@H]2O[C@H](CO)[C@@H](O)[C@H](O)[C@H]2O)c(O)c1C(=O)OC
inactive: max response (CRL-7250) -29.4% | max response (HaCat) -26.9% | max response (KB-3-1) -7.75% | max response (NIH3T3) -3.37% | Potency (C33A) | Potency (CAOV3) | Potency (CASKI) | Potency (Es-2) | Potency (HeLa) | Potency (Hek293T) | Potency (JEG-3) | Potency (OV90) | Potency (PA-1) | Potency (SKOV3)

Cn1ncnc1[C@@H]1c2n[nH]c(=O)c3cc(F)cc(c23)N[C@H]1c1ccc(F)cc1
inactive: max response (CRL-7250) -10.4% | max response (HaCat) -18% | outcome (KB-3-1) | max response (NIH3T3) -15% | Potency (C33A) | Potency (CAOV3) | Potency (CASKI) | Potency (Es-2) | Potency (HeLa) | Potency (Hek293T) | Potency (JEG-3) | Potency (OV90) | Potency (PA-1) | Potency (SKOV3)

CC(=O)OC/C(=C/C(=O)O)CC[C@@H]1C(C=O)=CC[C@@H]2C(C)(C)CCC[C@@]12C
inactive: max response (CRL-7250) 4.87% | max response (HaCat) 3.05% | max response (KB-3-1) 3.67% | max response (NIH3T3) 3.58% | Potency (C33A) | Potency (CAOV3) | Potency (CASKI) | Potency (Es-2) | Potency (HeLa) | Potency (Hek293T) | Potency (JEG-3) | Potency (OV90) | Potency (PA-1) | Potency (SKOV3)

CCC(C)/C=C(C)/C=C/C1=CC2=CC(=O)C3(C)OC(C)(O)C(C(=O)OC)C3C2=CO1 (stereo unspecified)
inactive: max response (CRL-7250) 2.86% | max response (HaCat) 4.73% | max response (KB-3-1) 0.0483% | max response (NIH3T3) -9.14% | Potency (C33A) | Potency (CAOV3) | Potency (CASKI) | Potency (Es-2) | Potency (HeLa) | Potency (Hek293T) | Potency (JEG-3) | Potency (OV90) | Potency (PA-1) | Potency (SKOV3)

O=C(N[C@H]1CCC[C@H](CO)C1)C1CCN(c2nc3cc(Cl)c(-c4ccc(Cl)cc4)cc3o2)CC1
inactive: max response (CRL-7250) -0.419% | max response (HaCat) -4.31% | max response (KB-3-1) -14.3% | max response (NIH3T3) 0.931% | Potency (C33A) | Potency (CAOV3) | Potency (CASKI) | Potency (Es-2) | Potency (HeLa) | Potency (Hek293T) | Potency (JEG-3) | Potency (OV90) | Potency (PA-1)

COc1cc(-c2nc(N[C@H](CO)Cc3ccccc3)ccc2C(=O)NCCOc2ccccc2)cc(OC)c1OC
inactive: max response (CRL-7250) 4.02% | max response (HaCat) -1.78% | max response (KB-3-1) 7.13% | max response (NIH3T3) -3.25% | Potency (C33A) | Potency (CAOV3) | Potency (CASKI) | Potency (Es-2) | Potency (HeLa) | Potency (Hek293T) | Potency (JEG-3) | Potency (OV90) | Potency (PA-1) | Potency (SKOV3)
